# HSP90 inh: HSP90 inhibitors, primary screen, cell lysate, luminescence; Heat shock protein HSP 90 (rabbit reticulocyte lysate; luciferase refolding); Rabbit reticulocyte lysate, luciferase refolding luminescence, 3 h; inhibition, % at 5.6 µM; 290,000 compounds, 0.91% hits;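 active = inhibition above the screen-wide mean plus 3 SD, computed separately per campaign, cut at about 16% in these data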;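 note: 0% = DMSO wells and 100% = 60 µM geldanamycin wells; inhibitors lower the luminescence because luciferase stays unfolded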
# HSF1 inhib: HSF1 inhibitors in luciferase reporter cells, primary screen, cell-based, NIH3T3, luminescence; NIH3T3-HGL HSE-luciferase, MG132-induced, luminescence 8 h; hits give low values; activity change, negative = inhibition, % at 7.5 µM (by protocol); AID 2098, 2009; 300,000 compounds, 0.77% hits;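 active = more than half of replicate wells show activity change below -50%, luminescence cut by over half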;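 note: luciferase reports HSF-1 transcriptional activity via heat shock element; 0% = median of DMSO wells and -100% = zero luminescence signal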
# NR0B1 inh: DAX1 (NR0B1) inhibitors, primary screen, cell-based, HEK293, Gal4-DAX1, luciferase luminescence; AID 504766, 2011; 340,000 compounds, 0.99% hits; Nuclear receptor subfamily 0 group B member 1 (Homo sapiens), P51843; HEK293 Gal4-DAX1 luciferase reporter; inhibition, % at 6.75 µM;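 active = inhibition above the mean over all tested compounds plus 3 SD, cut at about 4.2% in these data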;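 note: 0% = DAX1-transfected cells with DMSO and 100% = empty-vector control cells with DMSO; inhibition shows as a rise in luminescence from relieved DAX1 repression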
# Target sequence (P51843 207-470 limits assumed): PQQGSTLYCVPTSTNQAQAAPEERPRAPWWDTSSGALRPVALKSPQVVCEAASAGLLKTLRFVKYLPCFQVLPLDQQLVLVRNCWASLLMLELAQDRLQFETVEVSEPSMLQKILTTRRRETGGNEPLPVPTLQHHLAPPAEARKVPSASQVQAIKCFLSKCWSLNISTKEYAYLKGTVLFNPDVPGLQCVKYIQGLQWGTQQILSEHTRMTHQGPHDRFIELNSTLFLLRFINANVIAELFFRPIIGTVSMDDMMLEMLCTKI
# FXN GAA850 act: FXN promoter activators, primary screen, cell-based, luciferase luminescence, HEK293 lucGAA850; HEK293 lucGAA850 FXN promoter luciferase reporter, 24 h; percent of 10 µM SAHA response; activation, % at 6 µM; 360,000 compounds, 0.56% hits;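 active = activation above the average of all compounds screened plus 3 SD, cutoff fixed separately per campaign, cut at about 7.5% in these data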;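 note: 0% = DMSO wells and 100% = 10 µM SAHA wells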
# HSF1 activator: HSF-1 activators, primary screen, NIH3T3-HGL cells, MG132 stress, luminescence, single point; NIH3T3-HGL HSF-1 luciferase reporter, 8 h; 100% = twice DMSO control signal; activation, % at 9 µM; 300,000 compounds, 1.7% hits;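 active = mean replicate activation of at least 50% with a set share of replicates each reaching 50%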;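 note: 0% = median of the neutral control wells and 100% = twice that signal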
# AHR activator: AHR activators, primary screen, cell-based, luminescence, luciferase reporter, human; Aryl hydrocarbon receptor (Homo sapiens), P35869; AHR-responsive luciferase reporter cells; activation, % at 5 µM; 320,000 compounds, 2.5% hits; AID 2796, 2010; in the data active = activation above about 47%;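 note: 0% = vehicle wells and 100% = reference agonist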
# * = called active by the depositor; nt = no result given. Shown are actives, neighbours in structure and some others; about 5.9% of the full set was active somewhere.
SMILES,HSP90 inh,HSF1 inhib,NR0B1 inh,FXN GAA850 act,HSF1 activator,AHR activator
Cc1ccc(Cl)cc1Nc1nc(-c2sc(NC(=O)c3ccco3)nc2C)cs1,10,3,-1,-9,-5,28
Cc1ccc(C2=NNC(c3cccc(F)c3)S2)cc1 (stereo unspecified),5,nt,-2,1,nt,4
COc1c2c(nc3occc13)C(CC=C(C)C)(OC)C(O)CC2 (stereo unspecified),-2,-4,1,1,3,65*
Cc1nn(-c2ccccc2)c(C)c1/C=N/n1c(-c2ccccc2Br)n[nH]c1=S,0,-6,1,3,-1,51*
O=c1[nH]c(SCc2ccc(Cl)cc2)nc2ccccc12,-1,28,1,3,66*,2
CC(=O)c1ccc(N2Cc3ccccc3C2=NC(=O)c2cccs2)cc1,1,13,0,4,43,-3
CC1=NN(C(N)=S)C(=O)C1N=Nc1ccccc1[N+](=O)[O-] (stereo unspecified),nt,nt,0,0,nt,nt
Cc1ccc(Nc2nc(NCCCN3CCOCC3)nc(N)c2[N+](=O)[O-])cc1,0,41,2,-1,69*,10
CCN1C(=O)c2cccc3c(S(=O)(=O)Nc4ccccn4)ccc1c23,-3,19,6.7*,4,12,6
COc1cccc(OCc2cc(/C=N/NC(=O)c3ccn[nH]3)ccc2OC)c1,2,-3,2,3,11,63*
Cc1csc2ncc(C(=O)Nc3ccc(C(F)(F)F)cc3)c(=O)n12,-2,-7,3,0,5,58*
CCOc1ccc2nc(N(Cc3ccccc3)C(=O)CCNC(C)=O)sc2c1,-5,15,2,3,57*,nt
CC(C)[C@H](NC(=O)c1ccc(Cl)cc1)C(=O)Nc1cccc(S(=O)(=O)N2CCOCC2)c1,nt,nt,0,-4,nt,nt
CC(=O)c1c(C)[nH]c(C(=O)Nc2ccc(Cl)cc2)c1C,-5,18,1,4,32,4
CCOc1ccc(C(=O)NCc2ccncc2)cc1OCC,-4,-61*,-1,0,-64,10
NCCSc1c(-c2ccccc2)[nH]c2ccccc12,7,-2,1,1,-14,12
Cc1ccc(Sc2ccc(NC(=O)c3ccc(S(C)(=O)=O)cc3Cl)cc2)cc1,2,-5,0,-2,-4,48*
CC1(C)CC(NC(=O)c2cc(COc3cccc(C(F)(F)F)c3)on2)CCO1 (stereo unspecified),-8,9,-1,3,19,4
COc1ccc(CNC(=O)c2sc(=S)n(-c3ccccc3)c2N)cc1,-7,-67*,-2,0,-73,5
CC1C/C(=C\c2cccnc2)C(=O)/C(=C/c2cccnc2)C1 (stereo unspecified),2,nt,-6,-14,nt,2
COc1cccc(NC(=O)C(=O)NCc2ccncc2)c1,1,16,0,5,43,53*
CCOC(=O)c1[nH]c(=O)[nH]c1CSc1nc(C)cc(C)n1,0,-3,0,-1,-1,48*
COc1ccc(CN=C2NN=C(c3ccc(Cl)cc3)CS2)cc1,-3,-2,-1,0,8,3
Cc1cc(SCC(=O)N/N=C/c2cccnc2)nc2c(C)cccc12,-6,11,-1,3,20,10
O=C(NCc1cccs1)c1nc(-c2cccs2)no1,0,5,4.3*,2,36,10
SMILES,HSP90 inh,HSF1 inhib,NR0B1 inh,FXN GAA850 act,HSF1 activator,AHR activator
CC(C)NC(=O)C12CC3CC(C1)CC(C(=O)NC(C)C)(C3)C2,2,-4,0,0,5,-3
COc1cccc(NC(=O)COC(=O)c2nc3nccc(C)n3n2)c1,0,-8,1,1,0,1
Cn1cccc1CC(=O)NNC(=S)NC(=O)c1ccc(F)cc1,4,-9,-2,1,1,8
Cc1cccc(CSc2nc(N)c(C#N)c(-c3cccs3)c2C#N)c1,8,2,-2,7,-6,34
Oc1cccc(Nc2nc(NCC3CCCO3)c3ccccc3n2)c1 (stereo unspecified),-4,5,-1,1,20,79*
CCC(=O)Nc1ccc(C(=O)CSc2nc(N)cc(N)n2)cc1,-1,4,0,0,8,3
COC(=O)c1cc(=O)n(Cc2cccs2)c(=Nc2ccc(F)cc2)s1,4,45,-1,2,52*,6
O=C(Nc1nc2ccccc2s1)NC1CCCCC1,1,-2,7.1*,6,23,4
CC(=O)Nc1ccc(C(=O)CSc2cc(C)c3cccc(C)c3n2)cc1,-2,1,-1,-1,24,66*
O=S1(=O)CCOC[C@H](c2ccccc2)N1Cc1ccccc1F,-4,-1,0,1,-7,0
O=C(CSc1c2c(nc3ccc(Cl)cc13)CCCC2)NCCCN1CCOCC1,-2,41,0,3,68*,-2
COc1ccccc1NS(=O)(=O)c1ccc(C(=O)Nc2ncccc2O)cc1,nt,nt,2,4,nt,6
COc1ccc(NC(=O)NNC(=O)c2cc3occc3n2C)c(OC)c1,3,82,1,1,133*,-1
CC(NC(=O)Cn1cnc([N+](=O)[O-])n1)c1ccccc1 (stereo unspecified),16*,-10,0,0,2,0
CSc1ncccc1C(=O)OCC(=O)c1ccccc1Br,-1,7,0,2,54*,1
CCC(C)NC(=O)CC(c1ccc(OC)cc1)n1cccc1 (stereo unspecified),0,-4,1,-3,3,1
COc1ccc2oc(=O)c(N3C(=O)c4ccccc4C3=O)cc2c1,2,-66*,2,-2,-72,1
CCCN(CC(=O)Nc1ccc(NC(C)=O)cc1)CC(=O)Nc1ccc(F)c(F)c1F,3,-3,4.6*,-3,21,2
CCC(C)c1ccccc1NC(=O)c1cc2cccc([N+](=O)[O-])c2[nH]1 (stereo unspecified),3,-2,nt,2,15,55*
COC(=O)c1cn(NC(=O)C2CCC(C)CC2)c(=O)c2ccccc12 (stereo unspecified),3,33,1,-1,81*,0
COc1cc(/C=N/N2CCCCC2)cc([N+](=O)[O-])c1O,-4,-14,1,0,-14,0
